In PubChem BioAssay AID686915 (National Center for Advancing Translational Sciences (NCATS), 2013):
Where “and” joins values, the source holds several entries; their conditions need not be identical. Identical values can stand only once. Records with an inconclusive call do not appear. Calls of active or inactive are those of the source. Calls follow the shape of the dose curve; as a rule, active = well fitted inhibition curve with a large enough effect; inconclusive = small, poorly fitted or top-dose-only effect; inactive = no such curve, though single readings can be large or run the other way.

Experiment: qHTS screen for inhibitors of ELG1-dependent DNA repair in human embryonic kidney (HEK293T) cells expressing luciferase-tagged ELG1: MMS Stimulated Assay for probe SAR
Conditions: HEK293T ELG1-luciferase reporter, 16 h; series mostly up to 46.1 µM; activity change, negative = inhibition: at the top concentration
From the text: Cancer cells divide rapidly compared to normal cells in the body. During cell division, cancer cells need to duplicate their genome by DNA replication. The failure of genome duplication leads to cancer cells' death. Therefore, inhibitors of DNA replication could specifically kill cancer cells. Based on this concept, many chemotherapeutic agents were developed and have been used to treat cancer patients. However, there are a limited number of agents available in the clinical setting, and some of those that do exist have low efficacy and severe side effects. Therefore, if we can find the compounds that effectively block DNA replication either by directly damaging DNA or by inhibiting other cellular mechanisms, the options for cancer treatment will be broadened. With this in mind, we developed a quantitative high-throughput ELG1-luciferase reporter gene assay. Small molecules that specifically block ELG1 function in response to DNA damage can be identified by monitoring the suppression of luciferase activity. Since ELG1 defines a pathway for repairing DNA damage, agents blocking ELG1 function can be used to sensitize cancer cells to chemotherapeutic agents whose mechanism of action involves the induction of DNA damage. NIH Molecular Libraries Probe Production Network [MLPCN] NIH Chemical Genomics Center [NCGC] MLPCN Grant: R03 MH092164 Assay Provider: Kyungjae Myung, NHGRI, NIH
ELG1-luc HEK293T cells will be seeded in 1536-well plates at a density of 2,000 cells / well. Approximately 5 hours after plating, compounds will be added to the plate by pin tool transfer and MMS will be added by FRD dispenser (final concentration of MMS = 10 µM). 16 hours following the addition of the compounds, luciferase activity will be measured using Amplight reagent.

| Structure (SMILES) | Potency | activity change, negative = inhibition |
| --- | --- | --- |
| COc1cc(-c2nc(Nc3ccc(F)c(F)c3)c3ccccc3n2)c(F)cn1 | 8.33 µM (active) |  |
| Fc1cc(Nc2nc(-c3ccncc3)nc3ccccc23)ccc1-c1cccnc1 |  | 8.42% (inactive) |
| Fc1cc(Nc2nc(-c3ccncc3)nc3ccccc23)ccc1N1CCCCC1 | 18.7 µM (active) |  |
| Fc1ccc(Nc2nc(-c3ccncc3Cl)nc3ccccc23)cc1F |  | -16.3% (inactive) |
| COc1ccc(-c2nc(Nc3ccc(F)c(F)c3)c3ccccc3n2)cc1 |  | 10.2% (inactive) |
| CN1CCN(c2ccc(Nc3nc(-c4ccncc4)nc4ccccc34)cc2F)CC1 |  | -13.1% (inactive) |
| Fc1cc(Nc2nc(-c3ccncc3)nc3ccccc23)ccc1-c1cccc(OC(F)(F)F)c1 | 23.5 µM (active) |  |
| c1ccc2c(Nc3ccn[nH]3)nc(-c3ccncc3)nc2c1 | 4.69 µM (active) |  |
| Fc1ccc(Nc2nc(-c3ccncc3)nc3ccccc23)cc1F |  | -12.5% (inactive) |
| COc1ccc(-n2c(C)c(C(C)=O)c3ccccc32)cc1 | 7.43 µM (active) and 6.62 µM (active) |  |
| O=[N+]([O-])c1ccc(-c2nc(Nc3ccc(F)c(F)c3)c3ccccc3n2)cc1 |  | -7.96% (inactive) |
| Fc1cc(Nc2nc(-c3ccncc3)nc3ccccc23)ccc1OCC(F)(F)F |  | -19.7% (inactive) |
